What all share (assay): DAPPL (digital affinity profiling via proximity ligation, sequencing); 10 mM Tris-HCl pH 7.5, 50 mM NaCl, 1 mM DTT, 4% glycerol, room temperature, 30 min; GST-TFs on glutathione beads, 16-mer random dsDNA library, 0.1% formaldehyde crosslink after washing; high values mean tight binding
What all share (details): protein: recombinant; tags: N-terminal GST; dsDNA, one strand shown

One test has as its target T1, FLI1 (Homo sapiens, UniProt Q01543 1-452).
T1 sequence: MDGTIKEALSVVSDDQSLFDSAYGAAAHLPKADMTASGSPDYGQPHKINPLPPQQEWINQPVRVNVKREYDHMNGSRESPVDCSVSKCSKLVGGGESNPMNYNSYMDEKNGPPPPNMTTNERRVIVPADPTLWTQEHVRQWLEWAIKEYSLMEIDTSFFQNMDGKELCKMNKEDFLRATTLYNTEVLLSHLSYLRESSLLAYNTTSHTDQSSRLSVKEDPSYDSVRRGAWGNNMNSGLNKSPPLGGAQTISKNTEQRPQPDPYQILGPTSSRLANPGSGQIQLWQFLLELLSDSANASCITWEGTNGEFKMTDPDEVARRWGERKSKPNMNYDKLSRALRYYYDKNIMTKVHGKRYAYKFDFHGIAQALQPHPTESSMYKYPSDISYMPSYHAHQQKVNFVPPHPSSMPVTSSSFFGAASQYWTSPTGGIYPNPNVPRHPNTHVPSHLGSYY
In a few lines:
(§1)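 In yeast, human transcription factors were expressed with a GST fusion, then pulled down on glutathione beads and given DNA barcodes. Pooled with a tag-only sample, they were exposed to 200 nmole of a 16-mer random double-stranded DNA library (Tris/NaCl/DTT/glycerol buffer, room temperature, 30 min), washed, crosslinked with 0.1% formaldehyde, proximity-ligated using BsaI/T4 ligase for 1 h at 37 °C, PCR-amplified and read on an Illumina NextSeq500. Each hexamer's frequency of reads for a factor, divided by the matching frequency for the tag-only sample, gives the binding signal.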

The next test addresses T2, ELK1 (Homo sapiens, UniProt P19419 1-428).
T2 sequence: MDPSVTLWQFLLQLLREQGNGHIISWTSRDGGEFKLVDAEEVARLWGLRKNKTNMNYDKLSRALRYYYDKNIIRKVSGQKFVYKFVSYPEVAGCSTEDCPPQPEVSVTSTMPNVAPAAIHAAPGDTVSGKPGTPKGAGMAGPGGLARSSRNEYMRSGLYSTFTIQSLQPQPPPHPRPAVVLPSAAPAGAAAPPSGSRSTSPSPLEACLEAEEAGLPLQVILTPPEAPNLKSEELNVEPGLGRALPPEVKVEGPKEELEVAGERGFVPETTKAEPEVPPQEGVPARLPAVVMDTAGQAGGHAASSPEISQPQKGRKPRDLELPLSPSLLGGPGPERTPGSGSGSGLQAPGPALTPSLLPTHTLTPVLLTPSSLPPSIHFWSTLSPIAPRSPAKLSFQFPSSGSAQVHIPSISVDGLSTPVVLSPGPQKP
In a few lines:
as §1

For another test, the target named is T3, GABPA (Homo sapiens, UniProt Q06546 1-454).
T3 sequence: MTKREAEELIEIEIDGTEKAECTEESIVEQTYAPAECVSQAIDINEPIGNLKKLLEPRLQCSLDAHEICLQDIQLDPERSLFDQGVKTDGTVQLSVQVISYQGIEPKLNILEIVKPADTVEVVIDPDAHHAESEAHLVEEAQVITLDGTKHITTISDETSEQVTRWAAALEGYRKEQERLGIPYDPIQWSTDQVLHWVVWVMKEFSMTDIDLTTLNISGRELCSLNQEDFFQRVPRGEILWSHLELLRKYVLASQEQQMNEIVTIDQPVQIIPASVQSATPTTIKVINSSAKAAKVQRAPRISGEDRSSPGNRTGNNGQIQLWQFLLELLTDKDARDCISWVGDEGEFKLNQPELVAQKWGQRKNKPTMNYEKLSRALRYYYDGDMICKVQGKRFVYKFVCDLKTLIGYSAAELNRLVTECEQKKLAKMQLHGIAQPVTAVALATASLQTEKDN
In a few lines:
as §1

The target of the next test is T4, ERG (Homo sapiens, UniProt P11308 1-479).
T4 sequence: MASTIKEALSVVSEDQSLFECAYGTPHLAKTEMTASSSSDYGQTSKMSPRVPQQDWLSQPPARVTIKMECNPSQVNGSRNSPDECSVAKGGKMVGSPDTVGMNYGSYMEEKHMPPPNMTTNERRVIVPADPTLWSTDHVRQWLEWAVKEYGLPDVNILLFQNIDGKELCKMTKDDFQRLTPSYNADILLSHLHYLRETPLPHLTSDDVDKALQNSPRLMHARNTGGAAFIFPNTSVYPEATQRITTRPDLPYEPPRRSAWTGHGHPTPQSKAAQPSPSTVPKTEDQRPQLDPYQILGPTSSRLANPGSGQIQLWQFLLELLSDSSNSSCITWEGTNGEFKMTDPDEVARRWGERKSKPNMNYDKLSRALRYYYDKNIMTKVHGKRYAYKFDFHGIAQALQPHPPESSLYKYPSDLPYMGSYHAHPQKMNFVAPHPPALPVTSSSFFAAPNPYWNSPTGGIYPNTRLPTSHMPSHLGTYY
An outline of the steps:
as §1

The next test concerns the target ELF1 (Homo sapiens, UniProt P32519 1-619). In a few lines: as §1
The target of another test is T5, EHF (Homo sapiens, UniProt Q9NZC4 1-300).
T5 sequence: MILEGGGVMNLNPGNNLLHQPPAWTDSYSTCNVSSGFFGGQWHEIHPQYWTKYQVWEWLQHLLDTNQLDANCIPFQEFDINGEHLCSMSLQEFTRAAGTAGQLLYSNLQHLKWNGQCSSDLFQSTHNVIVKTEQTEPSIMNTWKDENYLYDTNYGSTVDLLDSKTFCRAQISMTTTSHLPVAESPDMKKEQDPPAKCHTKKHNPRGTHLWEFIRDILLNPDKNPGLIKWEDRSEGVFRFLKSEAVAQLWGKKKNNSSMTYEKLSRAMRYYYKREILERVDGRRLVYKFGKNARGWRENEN
An outline of the steps: as §1

For another test, the target named is SPI1 (Homo sapiens, UniProt P17947 1-270). An outline of the steps: as §1
The target of a further test is SPIB (Homo sapiens, UniProt Q01892 1-262). An outline of the steps: as §1
Another test has as its target T6, ELK3 (Homo sapiens, UniProt P41970 1-407).
T6 sequence: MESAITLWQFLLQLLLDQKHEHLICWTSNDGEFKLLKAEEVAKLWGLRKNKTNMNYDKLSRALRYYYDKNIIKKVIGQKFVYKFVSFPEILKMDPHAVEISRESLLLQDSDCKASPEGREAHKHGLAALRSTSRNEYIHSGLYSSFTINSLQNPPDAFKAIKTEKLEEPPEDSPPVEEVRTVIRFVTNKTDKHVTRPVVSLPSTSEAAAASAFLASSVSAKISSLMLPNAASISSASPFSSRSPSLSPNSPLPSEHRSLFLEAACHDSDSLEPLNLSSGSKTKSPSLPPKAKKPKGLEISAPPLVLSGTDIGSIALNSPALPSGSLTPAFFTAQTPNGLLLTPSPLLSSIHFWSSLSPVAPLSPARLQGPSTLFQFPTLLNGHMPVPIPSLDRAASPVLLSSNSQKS
In a few lines: as §1

Among the data in article PMC7862700, “An all-to-all approach to the identification of sequence-specific readers for epigenetic DNA modifications on cytosine” are binding signal values, retold here.

Sequence of SPIB (Q01892 whole entry): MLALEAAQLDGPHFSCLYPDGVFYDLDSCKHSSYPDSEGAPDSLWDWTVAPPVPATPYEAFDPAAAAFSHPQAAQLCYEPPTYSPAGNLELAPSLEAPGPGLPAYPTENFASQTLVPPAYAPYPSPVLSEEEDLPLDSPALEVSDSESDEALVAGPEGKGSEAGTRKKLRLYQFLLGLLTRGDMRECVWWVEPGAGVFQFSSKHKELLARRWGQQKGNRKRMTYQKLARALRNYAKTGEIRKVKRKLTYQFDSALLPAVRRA
Sequence of ELF1 (P32519 whole entry): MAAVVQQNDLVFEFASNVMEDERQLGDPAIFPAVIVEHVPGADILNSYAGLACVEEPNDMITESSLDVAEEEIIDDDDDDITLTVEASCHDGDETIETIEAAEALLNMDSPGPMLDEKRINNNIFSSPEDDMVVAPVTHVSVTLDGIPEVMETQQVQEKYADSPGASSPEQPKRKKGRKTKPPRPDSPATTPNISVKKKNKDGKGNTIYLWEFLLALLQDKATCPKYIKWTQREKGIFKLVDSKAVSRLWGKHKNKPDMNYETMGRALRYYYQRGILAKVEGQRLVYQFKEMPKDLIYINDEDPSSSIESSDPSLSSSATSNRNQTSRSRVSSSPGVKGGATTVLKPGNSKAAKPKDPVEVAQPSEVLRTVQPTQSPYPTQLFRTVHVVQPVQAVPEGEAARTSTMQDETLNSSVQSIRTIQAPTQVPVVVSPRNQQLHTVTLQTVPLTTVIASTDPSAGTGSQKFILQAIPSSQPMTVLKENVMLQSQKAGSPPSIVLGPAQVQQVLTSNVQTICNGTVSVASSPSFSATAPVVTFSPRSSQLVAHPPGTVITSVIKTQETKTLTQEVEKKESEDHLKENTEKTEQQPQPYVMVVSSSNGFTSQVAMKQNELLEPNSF

TGCTCT: the binding signal in the test with FLI1 is 1.34 fold enrichment (6-mer frequency, TF over GST control); with ELK1, 1.48 fold enrichment (6-mer frequency, TF over GST control); in the test with GABPA, 1.35 fold enrichment (6-mer frequency, TF over GST control); in the test with ERG it was 1.26 fold enrichment (6-mer frequency, TF over GST control); with ELF1, 1.34 fold enrichment (6-mer frequency, TF over GST control); with EHF it was 1.19 fold enrichment (6-mer frequency, TF over GST control). For the same sequence, the binding signal with SPI1 is 1.42 fold enrichment (6-mer frequency, TF over GST control); in the test with SPIB it was 1.42 fold enrichment (6-mer frequency, TF over GST control); in the test with ELK3 it was 1.3 fold enrichment (6-mer frequency, TF over GST control).
For AATCCC, the binding signal in the test with FLI1 is 1.36 fold enrichment (6-mer frequency, TF over GST control); with ELK1 it was 1.36 fold enrichment (6-mer frequency, TF over GST control); with GABPA, 1.38 fold enrichment (6-mer frequency, TF over GST control); with ERG, 1.42 fold enrichment (6-mer frequency, TF over GST control); with ELF1, 1.35 fold enrichment (6-mer frequency, TF over GST control); with EHF, 1.39 fold enrichment (6-mer frequency, TF over GST control). The binding signal is 1.26 fold enrichment (6-mer frequency, TF over GST control) with SPI1; 1.32 fold enrichment (6-mer frequency, TF over GST control) with SPIB; 1.13 fold enrichment (6-mer frequency, TF over GST control) with ELK3.
On to TTATTG, for which the binding signal in the test with FLI1 was 1.24 fold enrichment (6-mer frequency, TF over GST control); with ELK1 it was 1.27 fold enrichment (6-mer frequency, TF over GST control); with GABPA, 1.28 fold enrichment (6-mer frequency, TF over GST control); with ERG, 1.24 fold enrichment (6-mer frequency, TF over GST control); with ELF1, 1.3 fold enrichment (6-mer frequency, TF over GST control); in the test with EHF it was 1.29 fold enrichment (6-mer frequency, TF over GST control). In addition, the binding signal with SPI1 is 1.18 fold enrichment (6-mer frequency, TF over GST control); with SPIB it was 1.31 fold enrichment (6-mer frequency, TF over GST control); with ELK3, 1.38 fold enrichment (6-mer frequency, TF over GST control).
In the case of CTTCAG, the binding signal in the test with FLI1 is 1.34 fold enrichment (6-mer frequency, TF over GST control); with ELK1, 1.25 fold enrichment (6-mer frequency, TF over GST control); in the test with GABPA, 1.3 fold enrichment (6-mer frequency, TF over GST control); in the test with ERG, 1.32 fold enrichment (6-mer frequency, TF over GST control); with ELF1, 1.36 fold enrichment (6-mer frequency, TF over GST control); with EHF, 1.34 fold enrichment (6-mer frequency, TF over GST control). Moreover, the binding signal with SPI1 is 1.29 fold enrichment (6-mer frequency, TF over GST control); in the test with SPIB, 1.28 fold enrichment (6-mer frequency, TF over GST control); with ELK3 it was 1.34 fold enrichment (6-mer frequency, TF over GST control).
Consider TATGTT, for which the binding signal in the test with FLI1 was 1.25 fold enrichment (6-mer frequency, TF over GST control); with ELK1, 1.23 fold enrichment (6-mer frequency, TF over GST control); with GABPA, 1.22 fold enrichment (6-mer frequency, TF over GST control); with ERG, 1.19 fold enrichment (6-mer frequency, TF over GST control); with ELF1 it was 1.23 fold enrichment (6-mer frequency, TF over GST control); with EHF, 1.23 fold enrichment (6-mer frequency, TF over GST control). For the same sequence, the binding signal in the test with SPI1 is 1.2 fold enrichment (6-mer frequency, TF over GST control); with SPIB, 1.12 fold enrichment (6-mer frequency, TF over GST control); with ELK3, 1.19 fold enrichment (6-mer frequency, TF over GST control).
For TCCGTA, the binding signal in the test with FLI1 was 1.57 fold enrichment (6-mer frequency, TF over GST control); with ELK1, 1.63 fold enrichment (6-mer frequency, TF over GST control); with GABPA, 1.59 fold enrichment (6-mer frequency, TF over GST control); with ERG, 1.52 fold enrichment (6-mer frequency, TF over GST control); in the test with ELF1 it was 1.59 fold enrichment (6-mer frequency, TF over GST control); with EHF, 1.6 fold enrichment (6-mer frequency, TF over GST control). The binding signal is 1.69 fold enrichment (6-mer frequency, TF over GST control) with SPI1; 1.58 fold enrichment (6-mer frequency, TF over GST control) in the test with SPIB; 1.62 fold enrichment (6-mer frequency, TF over GST control) in the test with ELK3.
On to AATATG, for which the binding signal with FLI1 was 1.12 fold enrichment (6-mer frequency, TF over GST control); with ELK1, 1.13 fold enrichment (6-mer frequency, TF over GST control); in the test with GABPA it was 1.15 fold enrichment (6-mer frequency, TF over GST control); with ERG, 1.15 fold enrichment (6-mer frequency, TF over GST control); in the test with ELF1, 1.17 fold enrichment (6-mer frequency, TF over GST control); in the test with EHF, 1.09 fold enrichment (6-mer frequency, TF over GST control). Besides, the binding signal with SPI1 was 1.15 fold enrichment (6-mer frequency, TF over GST control); in the test with SPIB, 1.19 fold enrichment (6-mer frequency, TF over GST control); with ELK3, 1.19 fold enrichment (6-mer frequency, TF over GST control).
Take CTTATA: the binding signal is 1.3 fold enrichment (6-mer frequency, TF over GST control) with FLI1; 1.33 fold enrichment (6-mer frequency, TF over GST control) in the test with ELK1; 1.41 fold enrichment (6-mer frequency, TF over GST control) with GABPA; 1.28 fold enrichment (6-mer frequency, TF over GST control) in the test with ERG; 1.33 fold enrichment (6-mer frequency, TF over GST control) with ELF1; 1.4 fold enrichment (6-mer frequency, TF over GST control) with EHF. Besides, the binding signal with SPI1 is 1.43 fold enrichment (6-mer frequency, TF over GST control); with SPIB, 1.39 fold enrichment (6-mer frequency, TF over GST control); with ELK3, 1.29 fold enrichment (6-mer frequency, TF over GST control).
